Compound activity: PubChem BioAssay, Broad Institute
The full list was thinned out, with hits kept by preference.
Shh pathway inh = Sonic Hedgehog pathway inhibition; Shh-LIGHT2 Gli-luciferase reporter, 30 h; inhibition, % (test concentration not listed); hit rate 2.1% among 22,000; AID 2313;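 active = mean inhibition across valid replicates above about 65%, limit read from the data; inconclusive = mean under the limit, yet half or more replicates past it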;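 note: pathway switched on by Shh-conditioned medium diluted 1 in 25 in low serum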
MITF inh = inhibitors of MITF; inhibition, % (concentration not given with the values); hit rate 0.28% among 37,000; AID 2240; TRPM1 promoter luciferase, luminescence, 24 h; in the data active = inhibition above about 85%; inconclusive = no clear call, values can overlap the other calls; inactive = below about 68%;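 note: human melanocyte line stably carrying TRPM1 promoter luciferase reporter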
Numbers without * were called inactive; u = inconclusive; x = no result shown.

SMILES	Shh pathway inh	MITF inh
O=C(/C=C/c1ccc(O)c(O)c1)OCCc1ccccc1	77*	-32
O=C(CCCn1cc([N+](=O)[O-])cn1)Nc1cc(F)ccc1F	x	-3
COc1ccc(NC(=O)Nc2cccc3c2O[C@H](CN(C)S(=O)(=O)c2ccc(Cl)cc2)[C@H](C)CN([C@@H](C)CO)C3=O)cc1	33	-6
CC(C)NC(=O)Nc1ccc2c(c1)C(=O)N([C@@H](C)CO)C[C@H](C)[C@H](CN(C)Cc1ccc(-c3ccccc3)cc1)O2	5	13
S=c1nccc(-c2ccc3c(c2)CCO3)[nH]1	-20	-38
C=CCN1C(=O)C2(C(C#N)=C(N)Oc3c2c(=O)oc2ccccc32)c2ccccc21 (stereo not drawn)	-32	-5
COC(=O)C1=C(Nc2ccc(OC(=O)c3cccc(C(F)(F)F)c3)cc2)CSC1	-1	-7
C[C@@H]1CCCCO[C@@H](CN(C)S(=O)(=O)c2cccs2)[C@@H](C)CN([C@H](C)CO)C(=O)c2cc(NS(=O)(=O)c3cccs3)ccc2O1	x	-8
COc1cc(O)cc(/C=C/c2ccccc2)c1	-23	-10
CSc1c(CC(=O)NCCc2ccccc2)n(C)c2ccccc12	16	24
C[C@]12CC[C@@H]3c4ccc(O)cc4CC[C@H]3[C@@H]1CCC2=O	73*	8
CC(C)NC(=O)Nc1cccc2c1O[C@@H](CN(C)S(=O)(=O)c1ccc(Cl)cc1)[C@@H](C)CN([C@@H](C)CO)C2=O	96*	16
COc1cccc2c1C(=O)c1ccc3c(c1C2=O)C(=O)CC(C)(O)C3 (stereo not drawn)	-59	-14
CCc1ccc2oc(-c3ccc(C)c(NC(=O)COc4ccccc4)c3)nc2c1	x	-15
Cc1ccc(S(=O)(=O)N(C)CC(=O)Nc2ccc(C(F)(F)F)cc2)cc1	x	18
CC12CCC(CC(=O)c3ccccc3)(CC1)CC2	x	-37
Clc1ccc(-c2cnc3n2CCC3)cc1Cl	x	28
COc1cc(C[C@@]2(O)C(=O)OC[C@@H]2Cc2ccc(OC)c(OC)c2)ccc1O	50	67
COC(=O)c1ccccc1NC(=O)CNC(=O)c1cccs1	x	4
C=CC1(C)C=C2CCC3C(C)(C)C(O[C@@H]4O[C@@H](CO)[C@H](O)[C@H]4O)CCC3(C)C2CC1O[C@@H]1O[C@H](CO)[C@@H](O)[C@H](O)[C@H]1O (stereo partly drawn)	99*	x
O=C(Nc1ccccc1C(=O)O)c1cccc(S(=O)(=O)Nc2cccc(C(F)(F)F)c2)c1	x	6
Cc1ccc(S(=O)(=O)N(C)C[C@@H]2Oc3c(NC(=O)Nc4ccc(C(F)(F)F)cc4)cccc3C(=O)N([C@H](C)CO)C[C@H]2C)cc1	-5	3
CC1(C)CCc2cc(-c3ccnc(=S)[nH]3)ccc2O1	66*	32
CC(C)(C)c1ccc(S(=O)(=O)CC(O)CSc2nc3c(cc2C#N)CCCC3)cc1 (stereo not drawn)	x	-12
Cc1noc(C)c1S(=O)(=O)Nc1cccc2c1O[C@@H](CN(C)S(=O)(=O)c1ccccc1)[C@@H](C)CN([C@@H](C)CO)C2=O	28	-7
SMILES	Shh pathway inh	MITF inh
O=C(NCCc1ccccc1)N1c2ccccc2Sc2ccccc21	92*	43
CC(C)NC(=O)Nc1cccc2c1O[C@@H](CN(C)S(=O)(=O)c1ccc(Cl)cc1)[C@@H](C)CN([C@H](C)CO)C2=O	102*	-2
CS(=O)(=O)N(CC(=O)Nc1ccc(Cl)c(Cl)c1)c1cc(Cl)cc(Cl)c1	x	12
O=C(CSc1nnc(-c2cccnc2)n1-c1ccccc1)Nc1cc(C(F)(F)F)ccc1Cl	x	53
C[C@H](CO)N1C[C@H](C)[C@H](CN(C)S(=O)(=O)c2ccc(Cl)cc2)Oc2ccc(NC(=O)Nc3ccc(C(F)(F)F)cc3)cc2CC1=O	72*	50
COC1C=CC23c4cc5c(cc4CN(C[C@H]2O)[C@@H]3C1)OCO5 (stereo partly drawn)	51	54
CC(CN1CCN(Cc2ccccc2)CC1)N(C(=O)c1ccc(C(C)(C)C)cc1)c1ccccn1 (stereo not drawn)	14	20
CC(C)NC(=O)Nc1ccc2c(c1)CC(=O)N([C@@H](C)CO)C[C@H](C)[C@@H](CN(C)C(=O)Nc1ccc3c(c1)OCO3)O2	21	9
COc1cc(C)c2c(c1)CCC1C2CCC2(C)C(O)CCC12 (stereo not drawn)	u	-72
C[C@@H]1CCCCO[C@@H](CN(C)Cc2ccc3c(c2)OCO3)[C@@H](C)CN([C@H](C)CO)C(=O)c2cc(NS(=O)(=O)c3cccs3)ccc2O1	74*	0
COc1ccc(/C=C/C(=O)CC(=O)/C=C/c2cccc(O)c2OC)cc1O	69*	36
CN1CCc2cc3c(cc2C2OC(O)c4c(ccc5c4OCO5)C21)OCO3 (stereo not drawn)	-12	6
COC(=O)c1cc(C)nc(Sc2ccccc2NC(=O)Nc2ccc(Cl)cc2)n1	-3	11
C[C@@H]1CN([C@H](C)CO)C(=O)Cc2cc(NC(=O)Nc3ccc(C(F)(F)F)cc3)ccc2O[C@@H]1CN(C)S(=O)(=O)c1ccc(Cl)cc1	-3	16
Clc1cccc(Nc2nnc(-c3ccccc3)c3ccccc23)c1	94*	66
CCOC(=O)Nc1cccc(NC(=O)CC2c3ccccc3Oc3ccccc32)c1	x	89*
Cc1ccc(S(=O)(=O)Nc2ccc3c(c2)C(=O)N([C@H](C)CO)C[C@H](C)[C@@H](CN(C)C(=O)Nc2ccc(C(F)(F)F)cc2)OCCCC[C@@H](C)O3)cc1	47	27
CCc1ccc(/C=N/n2c(C)nnc2-n2nc(C)cc2C)cc1	12	3
CCOC(=S)Nc1ccc(I)cc1	-121	3
CCC(Sc1nnc(N)s1)C(=O)Nc1sc2c(c1C#N)CCCC2 (stereo not drawn)	x	-30
CC1CC[C@@]2(OC1)O[C@H]1CC3C4CC=C5C[C@@H](O[C@@H]6O[C@H](CO)[C@@H](O[C@@H]7O[C@@H](C)[C@H](O)[C@@H](O)[C@H]7O)[C@H](O)[C@H]6O[C@@H]6O[C@@H](C)[C@H](O)[C@@H](O)[C@H]6O)CC[C@]5(C)C4CC[C@]3(C)[C@@]1(O)[C@@H]2C (stereo partly drawn)	80*	74
CC(C)(C)C1CCC2(CC1)C(C#N)C2(C#N)C(=O)c1ccccc1 (stereo not drawn)	u	85*
C/C=C(\C(C)=N\O)c1ccccc1	-1	8
COc1cc([N+](=O)[O-])ccc1NC(=O)NCc1cccnc1	x	-14
C[C@H](CO)N1C[C@H](C)[C@H](CN(C)Cc2ccc(Cl)c(Cl)c2)Oc2ccc(NC(=O)c3ccncc3)cc2C1=O	86*	15
SMILES	Shh pathway inh	MITF inh
CC(=O)Oc1ccc2c(c1)CCC1C2CC[C@@]2(C)C1CC[C@@H]2OC(C)=O (stereo partly drawn)	67*	-8
C=C1CCC2C(C)(CO)CCCC2(C)C1CC/C(C)=C/C(=O)O (stereo not drawn)	-27	x
O=C(CSc1nnc(-c2ccccc2)o1)Nc1cccc(Br)c1	x	-68
COc1ccc(NC(=O)Nc2cccc3c2O[C@@H](CN(C)S(=O)(=O)c2ccccc2)[C@H](C)CN([C@H](C)CO)C3=O)cc1	11	-4
COc1c(O)c2c(=O)cc(OC)c3c4c(OC)cc(=O)c5c(O)c(OC)c(C[C@@H](C)OC(=O)c6ccccc6)c(c(c1C[C@@H](C)OC(=O)Oc1ccc(O)cc1)c23)c54	72*	74
CCN(CC)C(=S)CSc1nc(-c2ccccc2)cc(-c2ccco2)c1C#N	-28	10
CCCc1c(C(=O)OCC)c(C(=O)OCC)c2c(-c3ccccc3)nc(N3CCOCC3)nn12	78*	25
COc1cccc(C(=O)NC(c2ccc([N+](=O)[O-])cc2)c2c(O)ccc3ccccc23)c1 (stereo not drawn)	x	78
CC(C)(C)Nc1cccccc1=NCc1ccccc1	x	9
C=C1C(=O)O[C@H]2[C@H]1C[C@H](OC(=O)/C(C)=C\C)/C(C)=C\CC[C@@]1(C)O[C@@H]21	5	33
